# From the supplement of paper PMC8728848
# Many of the other results were omitted from the sample, so the strongest signals are more common in it than they were.
# Legend:
# Test in all cases: glycan array binding signal (z-score within array); higher = stronger binding
# Conditions in all cases: glycan notation: IUPAC condensed, linker removed
# [1] = molecular target: Fuc(a1-2)Gal(b1-3)GlcNAc(b1-3)Gal(b1-4)Glc
# Procedure, shortened: (§1)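 Glycan array data came from 3228 arrays in the Consortium for Functional Glycomics database, and only arrays with an available protein sequence were kept. Glycan names were put into IUPAC-condensed notation, and columns mapping to the same glycan were averaged. The binding signal is a within-array Z-score, averaged across arrays of one protein sequence run at different concentrations or buffers and across linkers. A negative Z-score can be read as non-binding.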
# [2] = molecular target: Fuc(a1-2)[Gal(a1-3)]Gal(b1-3)GlcNAc
# Procedure, shortened: as §1
# [3] = molecular target: Fuc(a1-2)[Gal(a1-3)]Gal(b1-4)Glc
# Procedure, shortened: as §1
# [4] = molecular target: Gal(b1-3)Gal(b1-4)GlcNAc
# Procedure, shortened: as §1
# [5] = molecular target: Gal(b1-3)GalNAc
# Procedure, shortened: as §1
# [6] = molecular target: Gal(b1-4)GalNAc(b1-3)[Fuc(a1-2)]Gal(b1-4)GlcNAc
# Procedure, shortened: as §1
# [7] = molecular target: Gal(b1-4)GlcNAc(b1-3)Gal(b1-4)GlcNAc
# Procedure, shortened: as §1
# [8] = molecular target: Gal3S(b1-3)GlcNAc
# Procedure, shortened: as §1
# [9] = molecular target: Gal6S(b1-4)Glc6S
# Procedure, shortened: as §1
# [10] = molecular target: Gal6S(b1-4)GlcNAc
# Procedure, shortened: as §1
# [11] = molecular target: GalNAc(b1-3)Gal
# Procedure, shortened: as §1
# [12] = molecular target: GlcNAc(b1-4)GlcNAc
# Procedure, shortened: as §1
# [13] = molecular target: Man(a1-2)Man(a1-3)Man
# Procedure, shortened: as §1
# [14] = molecular target: Man(a1-2)Man(a1-3)[Man(a1-2)Man(a1-6)]Man(a1-6)[Man(a1-2)Man(a1-2)Man(a1-3)]Man(b1-4)GlcNAc(b1-4)GlcNAc
# Procedure, shortened: as §1
# [15] = molecular target: Neu5Ac(a2-3)Gal(b1-3)GlcNAc
# Procedure, shortened: as §1
# [16] = molecular target: Neu5Ac(a2-3)Gal(b1-3)GlcNAc(b1-3)Gal(b1-3)GlcNAc
# Procedure, shortened: as §1
# [17] = molecular target: Neu5Ac(a2-3)Gal(b1-3)[Fuc(a1-4)]GlcNAc
# Procedure, shortened: as §1
# [18] = molecular target: Neu5Ac(a2-3)Gal(b1-3)[Neu5Ac(a2-3)Gal(b1-4)]GlcNAc
# Procedure, shortened: as §1
# [19] = molecular target: Neu5Ac(a2-3)Gal(b1-4)GlcNAc(b1-3)Gal(b1-4)GlcNAc(b1-3)Gal(b1-4)GlcNAc
# Procedure, shortened: as §1
# [20] = molecular target: Neu5Ac(a2-3)Gal(b1-4)GlcNAc(b1-3)Gal(b1-4)[Fuc(a1-3)]GlcNAc
# Procedure, shortened: as §1
# [21] = molecular target: Neu5Ac(a2-3)Gal6S(b1-4)[Fuc(a1-3)]GlcNAc
# Procedure, shortened: as §1
# [22] = molecular target: Neu5Ac(a2-3)GalNAc
# Procedure, shortened: as §1
# [23] = molecular target: Neu5Ac(a2-6)Gal(b1-4)GlcNAc
# Procedure, shortened: as §1
# [24] = molecular target: Neu5Ac(a2-6)Gal(b1-4)GlcNAc(b1-2)Man(a1-6)[GlcNAc(b1-2)Man(a1-3)]Man(b1-4)GlcNAc(b1-4)GlcNAc
# Procedure, shortened: as §1
# [25] = molecular target: Neu5Ac(a2-6)Gal(b1-4)GlcNAc(b1-3)Gal(b1-4)GlcNAc
# Procedure, shortened: as §1
# [26] = molecular target: Neu5Gc(a2-6)GalNAc
# Procedure, shortened: as §1
# [27] = molecular target: Fuc(a1-2)Gal(b1-4)GlcNAc(b1-3)Gal(b1-4)GlcNAc(b1-3)Gal(b1-4)GlcNAc
# Procedure, shortened: as §1
# [28] = molecular target: Fuc(a1-2)Gal(b1-4)GlcNAc6S
# Procedure, shortened: as §1
# [29] = molecular target: Fuc(a1-2)Gal(b1-4)[Fuc(a1-3)]GlcNAc
# Procedure, shortened: as §1
# [30] = molecular target: Fuc(a1-2)Gal(b1-4)[Fuc(a1-3)]GlcNAc(b1-3)Gal(b1-4)[Fuc(a1-3)]GlcNAc(b1-3)Gal(b1-4)[Fuc(a1-3)]GlcNAc
# Procedure, shortened: as §1
# [31] = molecular target: Fuc(a1-2)Gal6S(b1-4)Glc6S
# Procedure, shortened: as §1
# [32] = molecular target: Fuc(a1-2)[GalNAc(a1-3)]Gal(b1-4)Glc
# Procedure, shortened: as §1
# [33] = molecular target: Fuc(a1-3)[Gal(b1-4)]GlcNAc6S
# Procedure, shortened: as §1
# [34] = molecular target: Fuc(a1-3)[Gal3S(b1-4)]GlcNAc6S
# Procedure, shortened: as §1
# [35] = molecular target: Gal(a1-6)Glc
# Procedure, shortened: as §1
# [36] = molecular target: Gal(b1-4)GlcNAc(b1-3)Gal(b1-4)GlcNAc(b1-3)Gal(b1-4)GlcNAc
# Procedure, shortened: as §1
# [37] = molecular target: Gal3S(b1-3)GalNAc
# Procedure, shortened: as §1
# [38] = molecular target: Gal3S6S(b1-4)GlcNAc6S
# Procedure, shortened: as §1
# [39] = molecular target: Gal4S6S(b1-4)GlcNAc
# Procedure, shortened: as §1
# [40] = molecular target: GalNAc(a1-3)GalNAc
# Procedure, shortened: as §1
# [41] = molecular target: GlcA(b1-3)GlcNAc
# Procedure, shortened: as §1
# [42] = molecular target: Kdn(a2-3)Gal(b1-3)GlcNAc
# Procedure, shortened: as §1
# [43] = molecular target: Man(a1-2)Man(a1-2)Man(a1-3)Man
# Procedure, shortened: as §1
# [44] = molecular target: Neu5Ac(a2-3)Gal(b1-4)Glc
# Procedure, shortened: as §1
# [45] = molecular target: Neu5Ac(a2-3)Gal(b1-4)GlcNAc(b1-2)Man(a1-3)[Neu5Ac(a2-6)Gal(b1-4)GlcNAc(b1-2)Man(a1-6)]Man(b1-4)GlcNAc(b1-4)GlcNAc
# Procedure, shortened: as §1
# [46] = molecular target: Neu5Ac(a2-3)Gal(b1-4)GlcNAc(b1-3)Gal(b1-3)GlcNAc
# Procedure, shortened: as §1
# [47] = molecular target: Neu5Ac(a2-3)Gal(b1-4)[Fuc(a1-3)]GlcNAc(b1-3)Gal(b1-4)[Fuc(a1-3)]GlcNAc(b1-3)Gal(b1-4)[Fuc(a1-3)]GlcNAc
# Procedure, shortened: as §1
# [48] = molecular target: Neu5Ac(a2-6)Gal(b1-4)GlcNAc6S
# Procedure, shortened: as §1
# [49] = molecular target: Neu5Ac(b2-6)GalNAc
# Procedure, shortened: as §1
# [50] = molecular target: Neu5Gc(a2-3)Gal(b1-3)[Fuc(a1-4)]GlcNAc
# Procedure, shortened: as §1
# [51] = molecular target: Neu5Gc(a2-3)Gal(b1-4)Glc
# Procedure, shortened: as §1
binder,measurement,setting,value
"mLPHN-1 (Mus musculus), Q80TR1 (protein) MARLAAALWSLCVTTVLVTSATQGLSRAGLPFGLMRRELACEGYPIELRCPGSDVIMVENANYGRTDDKICDADPFQMENVQCYLPDAFKIMSQRCNNRTQCVVVAGSDAFPDPCPGTYKYLEVQYDCVPYIFVCPGTLQKVLEPTSTHESEHQSGAWCKDPLQAGDRIYVMPWIPYRTDTLTEYASWEDYVAARHTTTYRLPNRVDGTGFVVYDGAVFYNKERTRNIVKYDLRTRIKSGETVINTANYHDTSPYRWGGKTDIDLAVDENGLWVIYATEGNNGRLVVSQLNPYTLRFEGTWETGYDKRSASNAFMVCGVLYVLRSVYVDDDSEAAGNRVDYAFNTNANREEPVSLAFPNPYQFVSSVDYNPRDNQLYVWNNYFVVRYSLEFGPPDPSAGPATSPPLSTTTTARPTPLTSTASPAATTPLRRAPLTTHPVGAINQLGPDLPPATAPAPSTRRPPAPNLHVSPELFCEPREVRRVQWPATQQGMLVERPCPKGTRGIASFQCLPALGLWNPRGPDLSNCTSPWVNQVAQKIKSGENAANIASELARHTRGSIYAGDVSSSVKLMEQLLDILDAQLQALRPIERESAGKNYNKMHKRERTCKDYIKAVVETVDNLLRPEALESWKDMNATEQVHTATMLLDVLEEGAFLLADNVREPARFLAAKQNVVLEVTVLNTEGQVQELVFPQEYPSENSIQLSANTIKQNSRNGVVKVVFILYNNLGLFLSTENATVKLAGEAGTGGPGGASLVVNSQVIAASINKESSRVFLMDPVIFTVAHLEAKNHFNANCSFWNYSERSMLGYWSTQGCRLVESNKTHTTCACSHLTNFAVLMAHREIYQGRINELLLSVITWVGIVISLVCLAICISTFCFLRGLQTDRNTIHKNLCINLFLAELLFLVGIDKTQYEVACPIFAGLLHYFFLAAFSWLCLEGVHLYLLLVEVFESEYSRTKYYYLGGYCFPALVVGIAAAIDYRSYGTEKACWLRVDNYFIWSFIGPVSFVIVVNLVFLMVTLHKMIRSSSVLKPDSSRLDNIKSWALGAIALLFLLGLTWAFGLLFINKESVVMAYLFTTFNAFQGVFIFVFHCALQKKVHKEYSKCLRHSYCCIRSPPGGTHGSLKTSAMRSNTRYYTGTQSRIRRMWNDTVRKQTESSFMAGDINSTPTLNRGTMGNHLLTNPVLQPRGGTSPYNTLIAESVGFNPSSPPVFNSPGSYREPKHPLGGREACGMDTLPLNGNFNNSYSLRSGDFPPGDGGPEPPRGRNLADAAAFEKMIISELVHNNLRGASGGAKGPPPEPPVPPVPGVSEDEAGGPGSADRAEIELLYKALEEPLLLPRAQSVLYQSDLDESESCTAEDGATSRPLSSPPGRDSLYASGANLRDSPSYPDSSPEGPNEALPPPPPAPPGPPEIYYTSRPPALVARNPLQGYYQVRRPSHEGYLAAPSLEGPGPDGDGQMQLVTSL",glycan array binding signal (z-score),[1],0.213
same,glycan array binding signal (z-score),[2],15.8
same,glycan array binding signal (z-score),[3],-0.219
same,glycan array binding signal (z-score),[4],0.16
same,glycan array binding signal (z-score),[5],0.025
same,glycan array binding signal (z-score),[6],1.66
same,glycan array binding signal (z-score),[7],-0.105
same,glycan array binding signal (z-score),[8],2.08
same,glycan array binding signal (z-score),[9],1.13
same,glycan array binding signal (z-score),[10],1.27
same,glycan array binding signal (z-score),[11],0.793
same,glycan array binding signal (z-score),[12],-0.282
same,glycan array binding signal (z-score),[13],-0.173
same,glycan array binding signal (z-score),[14],0.551
same,glycan array binding signal (z-score),[15],0.014
same,glycan array binding signal (z-score),[16],-0.317
same,glycan array binding signal (z-score),[17],0
same,glycan array binding signal (z-score),[18],-0.26
same,glycan array binding signal (z-score),[19],-0.433
same,glycan array binding signal (z-score),[20],-0.402
same,glycan array binding signal (z-score),[21],-0.065
same,glycan array binding signal (z-score),[22],0.587
same,glycan array binding signal (z-score),[23],0.157
same,glycan array binding signal (z-score),[24],-0.261
same,glycan array binding signal (z-score),[25],-0.422
same,glycan array binding signal (z-score),[26],1.3
"CLC (Homo sapiens), Q9UBD9 (protein) MDLRAGDSWGMLACLCTVLWHLPAVPALNRTGDPGPGPSIQKTYDLTRYLEHQLRSLAGTYLNYLGPPFNEPDFNPPRLGAETLPRATVDLEVWRSLNDKLRLTQNYEAYSHLLCYLRGLNRQAATAELRRSLAHFCTSLQGLLGSIAGVMAALGYPLPQPLPGTEPTWTPGPAHSDFLQKMDDFWLLKELQTWLWRSAKDFNRLKKKMQPPAAAVTLHLGAHGF",glycan array binding signal (z-score),[1],-0.218
same,glycan array binding signal (z-score),[27],-0.886
same,glycan array binding signal (z-score),[28],-0.106
same,glycan array binding signal (z-score),[29],-0.557
same,glycan array binding signal (z-score),[30],0.011
same,glycan array binding signal (z-score),[31],2.23
same,glycan array binding signal (z-score),[32],1.52
same,glycan array binding signal (z-score),[33],-0.923
same,glycan array binding signal (z-score),[34],2.72
same,glycan array binding signal (z-score),[35],-0.312
same,glycan array binding signal (z-score),[36],-0.565
same,glycan array binding signal (z-score),[37],-0.144
same,glycan array binding signal (z-score),[38],11.1
same,glycan array binding signal (z-score),[39],2.49
same,glycan array binding signal (z-score),[40],0.257
same,glycan array binding signal (z-score),[41],0.215
same,glycan array binding signal (z-score),[42],-0.192
same,glycan array binding signal (z-score),[43],0.263
same,glycan array binding signal (z-score),[17],-0.63
same,glycan array binding signal (z-score),[44],0.101
same,glycan array binding signal (z-score),[45],0.098
same,glycan array binding signal (z-score),[46],0.852
same,glycan array binding signal (z-score),[47],-0.485
same,glycan array binding signal (z-score),[48],-0.346
same,glycan array binding signal (z-score),[49],-0.297
same,glycan array binding signal (z-score),[50],-0.279
same,glycan array binding signal (z-score),[51],2.45
